Drawing on PubChem BioAssay, this text covers inhibition for 19 compounds.

The target of this experiment is Pantothenate synthetase (Mycobacterium tuberculosis (strain ATCC 25618 / H37Rv)) (UniProt P9WIL5). Description: Recombinant Mtb pantothenate synthetase (PanC) inhibitors, coupled enzyme, confirmatory (AID 375).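 Note: 0% = full reaction with vehicle and 100% = no enzyme background.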 As to conditions: coupled enzyme assay; at 10 µM, active compounds read high.

Usually inhibition stands for the share of the control response that was lost under treatment.

The structures appear in SMILES notation. Values without a mark were called inactive. The rule behind the calls is not given here.

Sequence of Pantothenate synthetase (Mycobacterium tuberculosis (strain ATCC 25618 / H37Rv)) (P9WIL5 whole entry, looked up): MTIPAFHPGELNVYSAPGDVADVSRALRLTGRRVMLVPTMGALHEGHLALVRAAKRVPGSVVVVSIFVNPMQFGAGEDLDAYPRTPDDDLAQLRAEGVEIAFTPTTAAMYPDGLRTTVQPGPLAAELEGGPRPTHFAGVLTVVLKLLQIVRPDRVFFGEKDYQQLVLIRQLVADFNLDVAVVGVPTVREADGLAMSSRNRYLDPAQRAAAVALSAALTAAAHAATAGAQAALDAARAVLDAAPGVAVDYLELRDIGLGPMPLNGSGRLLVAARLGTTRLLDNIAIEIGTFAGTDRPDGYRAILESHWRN

Turning to `COc1cc(NC(=O)c2cc(-n3cnnc3)ccc2Cl)cc(OC)c1`, the inhibition is 2%.
The value for `COC(=O)c1cc(NC(=O)C2CC=CCC2C(=O)O)cc(C(=O)OC)c1` (centres undefined) was 3%; that for `COc1ccc(CCNC(=O)COc2ccc(S(=O)(=O)N3CCOCC3)cc2)cc1` was 6%; that for `COc1cccc(C(=O)N2CCCC(c3nc(-c4cccs4)no3)C2)c1` (centres undefined) was 0%.
Next, `CCOC(=O)Cc1csc(NC(=O)CSc2nnc(C)n2C)n1`: 0%.
For the compound `CCC(C)OC(=O)c1[nH]c2c(c1C)C(=O)CC(c1ccc(N(C)C)cc1)C2` (centres undefined), the inhibition is 0%.
The value for `CC(=O)Nc1ccc(NC(=O)Cn2cnc3c(cnn3C(C)(C)C)c2=O)cc1` was 3%.
The value for `CN1CCN(C(c2cccc(C(F)(F)F)c2)c2nnnn2C(C)(C)C)CC1` (centres undefined) was 1%.
The value for `Cn1c(=O)c2ncn(CC(=O)NCCOc3ccc(C(C)(C)C)cc3)c2n(C)c1=O` was 0%; that for `COc1cccc(-c2cc(C(=O)N3CCCCCC3)no2)c1` was 1%; that for `CCN(CC)CCN1C(=O)C(=O)/C(=C(/O)c2ccc(OC(C)C)cc2)C1c1ccncc1` (centres undefined) was 5%.
Consider `COc1ccc(CNc2nc3nc(C)c(Cl)c(C)n3n2)cc1OC`, for which the inhibition was 6%.
The value for `Cc1ccc(C)c(NC(=O)CSc2nnc(-c3ccccc3)o2)c1` was 5%.
Next, `O=C(COC(=O)c1cnccn1)Nc1ccc2c(c1)OCO2`: 7%; `CC(=O)N(C)C1(c2nnnn2CCOC(=O)Nc2cccc3ccccc23)CCCC1`: 0%.
As to `O=C(NCCCN1CCCC1=O)c1cncc(Br)c1`, the inhibition is 0%.
Next, `Cc1cncn1CCc1nc2c3ccccc3nc(=S)n2[nH]1`: 7%.
Take `CCC1CCCCN1c1nc(-c2ccncc2)nc2ccccc12` (centres undefined): the inhibition was 1%.
For `CSc1oc(-c2ccccc2)nc1S(=O)(=O)c1ccc(F)cc1`, the inhibition was 0%.
